Assay [1] can be described thus: NCI Yeast Anticancer Drug Screen. Data for the rad50 strain (AID 155).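 Further: 0% = growth of vehicle-only cultures of the same strain.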 To be noted: S. cerevisiae rad50 strain growth inhibition, hits give high values. The method in brief: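 Cells are treated with compound, grown, and their growth is then scored against vehicle-only cultures of the same repair-deficient yeast strain.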
The nature of assay [2]: NCI Yeast Anticancer Drug Screen. Data for the mec2-1 strain (AID 157). The conditions noted are these: S. cerevisiae mec2-1 strain, hits give high values. The method in brief:
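Compounds were applied to mec2-1 yeast cells. Their growth was then compared with that of vehicle-treated cultures to give growth inhibition.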

The nature of assay [3]: NCI Yeast Anticancer Drug Screen. Data for the sgs1 mgt1 strain (AID 161).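 Further: 0% = growth of cultures given vehicle only.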 The conditions noted are these: S. cerevisiae sgs1 mgt1 strain, hits give high values. The method in brief:
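Percent growth inhibition was derived by comparing compound-exposed mutant yeast with vehicle-exposed cultures. The strain carries alterations in DNA damage repair.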

Assay [4] is described as follows: NCI Yeast Anticancer Drug Screen. Data for the cln2 rad14 strain (AID 165).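 Further: 0% = growth equal to vehicle treated cultures.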 The conditions noted are these: S. cerevisiae cln2 rad14 strain, hits give high values. The method in brief:
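Strain: cln2 rad14 yeast, altered in cell cycle control and DNA damage repair. Read-out: growth inhibition vs vehicle.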

Assay [5] can be described thus: NCI Yeast Anticancer Drug Screen. Data for the bub3 strain (AID 167). To be noted: S. cerevisiae bub3 mutant strain, hits give high values. Put shortly:
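Part of a panel of yeast mutants defective in DNA damage repair or cell cycle regulation. Each strain is grown with compound, and inhibition is calculated relative to solvent-treated cultures.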

A short description of assay [6]: NCI Yeast Anticancer Drug Screen. Data for the mlh1 rad18 strain (AID 175). The conditions noted are these: S. cerevisiae mlh1 rad18 strain growth inhibition, hits give high values. The method in brief: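 A repair-deficient yeast strain is exposed to test compound, and growth is scored relative to vehicle-treated controls.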
[7] abbreviates: at 5.0 µM (retest, dose inferred, filed as 0.5).
Setting [8] is: at 50.0 µM (retest, dose inferred, filed as 5.0).

SMILES strings stand for the structures. Compounds without any hit were thinned out: in the full panel of roughly 79,000, 15% have a hit. Values without a mark were called inactive. Activity calls are given as the source filed them. No stated cut-off is given here; in the data, active means growth inhibition above about 70%; inactive means the rest.

Take `Cc1ccnc2[nH]c3ccccc3c(=O)c12`: the growth inhibition was 29% in assay [1] (setting [7]); 98% (active) in assay [1] (setting [8]); 81.5% (active) in assay [1] (at 50.0 µM); 38% in assay [2] (setting [7]); 98% (active) in assay [2] (setting [8]); 69.5% in assay [2] (at 50.0 µM). Further, the growth inhibition was 18% in assay [3] (setting [7]); 96% (active) in assay [3] (setting [8]); 65.5% in assay [3] (at 50.0 µM); 30% in assay [4] (setting [7]); 96% (active) in assay [4] (setting [8]); 21.4% in assay [4] (at 50.0 µM). The growth inhibition in assay [5] (setting [7]) is 15%; in assay [5] (setting [8]), 96% (active); in assay [5] (at 50.0 µM), 65.2%; in assay [6] (setting [7]) it was 36%; in assay [6] (setting [8]) it was 99% (active); in assay [6] (at 50.0 µM) it was 77.7% (active).

For `CC(C)c1ccc(O)c(Cc2cc(C(C)C)ccc2O)c1`, the growth inhibition in assay [1] (setting [7]) was 42%; in assay [1] (setting [8]) it was 98% (active); in assay [1] (at 50.0 µM), 98.2% (active); in assay [2] (setting [7]), 23%; in assay [2] (setting [8]) it was 98% (active); in assay [2] (at 50.0 µM), 98.3% (active). The growth inhibition is 20% in assay [3] (setting [7]); 99% (active) in assay [3] (setting [8]); 96.7% (active) in assay [3] (at 50.0 µM); 20% in assay [4] (setting [7]); 98% (active) in assay [4] (setting [8]); 97.1% (active) in assay [4] (at 50.0 µM). Further, the growth inhibition in assay [6] (setting [7]) was 64%; in assay [6] (setting [8]), 98% (active); in assay [6] (at 50.0 µM), 97.5% (active).

Consider `O=C(O)Cc1c[nH]c2ccccc12`, for which the growth inhibition is 46% in assay [1] (setting [7]); -3% in assay [1] (setting [8]); 51% in assay [1] (at 50.0 µM); 31% in assay [2] (setting [7]); 7% in assay [2] (setting [8]); 64% in assay [2] (at 50.0 µM). Besides, the growth inhibition was 42% in assay [3] (setting [7]); -2% in assay [3] (setting [8]); 94% (active) in assay [3] (at 50.0 µM); 9% in assay [4] (setting [7]); -12% in assay [4] (setting [8]); 49% in assay [4] (at 50.0 µM). Further, the growth inhibition in assay [5] (setting [7]) is 85% (active); in assay [5] (setting [8]) it was -8%; in assay [5] (at 50.0 µM), 92.5% (active); in assay [6] (setting [7]), 84% (active); in assay [6] (setting [8]), -2%; in assay [6] (at 50.0 µM), 91.2% (active).

On to `Oc1ccc(C2CCCCC2)cc1`, for which the growth inhibition was 1% in assay [1] (setting [7]); 59% in assay [1] (setting [8]); 85.5% (active) in assay [1] (at 50.0 µM); -4% in assay [2] (setting [7]); 51% in assay [2] (setting [8]); 79.5% (active) in assay [2] (at 50.0 µM). The growth inhibition in assay [3] (setting [7]) was -10%; in assay [3] (setting [8]), 54%; in assay [3] (at 50.0 µM) it was 95.3% (active); in assay [5] (setting [7]) it was -4%; in assay [5] (setting [8]), 62%; in assay [5] (at 50.0 µM), 48.6%. Also, the growth inhibition was 0% in assay [6] (setting [7]), 40% in assay [6] (setting [8]) and 93.8% (active) in assay [6] (at 50.0 µM).

As for `CCCCCCCCCCCCO`, the growth inhibition in assay [1] (setting [7]) was 10%; in assay [1] (setting [8]) it was 23%; in assay [1] (at 50.0 µM) it was 64.4%; in assay [2] (setting [7]), 9%; in assay [2] (setting [8]), 24%; in assay [2] (at 50.0 µM) it was 42%. In addition, the growth inhibition was -4% in assay [3] (setting [7]); 28% in assay [3] (setting [8]); 60.8% in assay [3] (at 50.0 µM); -6% in assay [5] (setting [7]); 51% in assay [5] (setting [8]); 2.85% in assay [5] (at 50.0 µM). Also, the growth inhibition was 12% in assay [6] (setting [7]), 55% in assay [6] (setting [8]) and 76.4% (active) in assay [6] (at 50.0 µM).

In the case of `CCN(CC)CCO/N=C1\CC[C@H]2[C@@H]3CCc4cc(OC)ccc4[C@H]3CC[C@]12C`, the growth inhibition in assay [1] (setting [7]) is 31%; in assay [1] (setting [8]), 99% (active); in assay [1] (at 50.0 µM) it was 89.1% (active); in assay [2] (setting [7]) it was 27%; in assay [2] (setting [8]), 98% (active); in assay [2] (at 50.0 µM), 92.2% (active). Besides, the growth inhibition in assay [3] (setting [7]) is 58%; in assay [3] (setting [8]), 98% (active); in assay [3] (at 50.0 µM) it was 91.3% (active); in assay [5] (setting [7]) it was 66%; in assay [5] (setting [8]), 98% (active); in assay [5] (at 50.0 µM) it was 90.7% (active). Also, the growth inhibition is 34% in assay [6] (setting [7]), 99% (active) in assay [6] (setting [8]) and 89.7% (active) in assay [6] (at 50.0 µM).

With `N#CC(=C1C=CC(=NOC(=O)Nc2ccccc2)C=C1)c1ccccc1`, the growth inhibition in assay [1] (setting [7]) is 18%; in assay [1] (setting [8]) it was 98% (active); in assay [1] (at 50.0 µM), 99% (active); in assay [2] (setting [7]), 4%; in assay [2] (setting [8]), 99% (active); in assay [2] (at 50.0 µM), 99.4% (active). Moreover, the growth inhibition in assay [3] (setting [7]) is 11%; in assay [3] (setting [8]), 99% (active); in assay [3] (at 50.0 µM), 99.5% (active); in assay [4] (setting [7]), 1%; in assay [4] (setting [8]), 99% (active); in assay [4] (at 50.0 µM), 88.3% (active). The growth inhibition in assay [6] (setting [7]) is 5%; in assay [6] (setting [8]), 98% (active); in assay [6] (at 50.0 µM), 99.2% (active).

Take `CN(C)CCCNc1ccc(O)c2c1C(=O)c1ccccc1C2=O`: the growth inhibition in assay [1] (setting [7]) is 93% (active); in assay [1] (setting [8]) it was 99% (active); in assay [1] (at 50.0 µM), 89.9% (active); in assay [2] (setting [7]) it was 95% (active); in assay [2] (setting [8]), 99% (active); in assay [2] (at 50.0 µM) it was 87.8% (active). Moreover, the growth inhibition is 96% (active) in assay [3] (setting [7]); 99% (active) in assay [3] (setting [8]); 88.2% (active) in assay [3] (at 50.0 µM); 92% (active) in assay [5] (setting [7]); 98% (active) in assay [5] (setting [8]); 89.7% (active) in assay [5] (at 50.0 µM). In addition, the figures for the growth inhibition in assay [6] (setting [7]), in assay [6] (setting [8]) and in assay [6] (at 50.0 µM) were 97% (active), 99% (active) and 89.6% (active), respectively.

Regarding `COc1ccc2ccccc2c1/C=C/C(=O)c1ccccc1`, the growth inhibition is -3% in assay [1] (setting [7]); 34% in assay [1] (setting [8]); 54.6% in assay [1] (at 50.0 µM); 7% in assay [2] (setting [7]); 43% in assay [2] (setting [8]); 19.4% in assay [2] (at 50.0 µM). Also, the growth inhibition in assay [3] (setting [7]) is 11%; in assay [3] (setting [8]), 47%; in assay [3] (at 50.0 µM), 42.4%; in assay [4] (setting [7]) it was -19%; in assay [4] (setting [8]), 40%; in assay [4] (at 50.0 µM) it was 56.2%. Moreover, the growth inhibition in assay [6] (setting [7]) was 1%; in assay [6] (setting [8]) it was 72% (active); in assay [6] (at 50.0 µM) it was 46.4%.

As for `CN1C(/C=C/c2ccc(O)c3ncccc23)CCC2CCCC(O)C21` (centres undefined), the growth inhibition in assay [1] (setting [7]) is 1%; in assay [1] (setting [8]) it was 94% (active); in assay [1] (at 50.0 µM) it was 95% (active); in assay [2] (setting [7]), 26%; in assay [2] (setting [8]), 95% (active); in assay [2] (at 50.0 µM), 89.6% (active). Further, the growth inhibition in assay [3] (setting [7]) is 9%; in assay [3] (setting [8]), 94% (active); in assay [3] (at 50.0 µM), 92.2% (active); in assay [4] (setting [7]), -12%; in assay [4] (setting [8]), 91% (active); in assay [4] (at 50.0 µM), 85.2% (active). The growth inhibition in assay [5] (setting [7]) was 8%; in assay [5] (setting [8]), 96% (active); in assay [5] (at 50.0 µM), 92.8% (active); in assay [6] (setting [7]), 14%; in assay [6] (setting [8]), 96% (active); in assay [6] (at 50.0 µM), 95.4% (active).

(Values after PubChem BioAssay (NCI).)
